Compound activity: PubChem BioAssay, National Center for Advancing Translational Sciences (NCATS)
Pf growth 96h = Primary qHTS for delayed death inhibitors of the malarial parasite plastid, 96 hour incubation. Potency, µM (doses to about 28.7 µM), actives largely listed as inhibitors. 320,000 tested, 6.9% active. P. falciparum luciferase reporter growth, 96 h
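96 h incubation, 37 C, 5% CO2, of luciferase-reporter P. falciparum-infected RBCs (2% hematocrit, 0.05% parasitemia final) with test compounds; endpoint luminescence.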
HCV inh = qHTS Assay for Inhibitors of Hepatitis C Virus (HCV). 340,000 tested, 3.4% active. Huh7.5.1 HCVcc-Cre infection, luciferase reporter, 44 h. Potency, µM (highest dose often 41.8 µM), actives largely listed as inhibitors
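HCVcc-Cre virus at an moi near 0.5 was added right after compound to cells cultured 4 h from seeding (1,000 cells/well). Luciferase activity was determined 44 h later, 15 min after substrate addition at RT.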
AMA1-RON2 inh = qHTS for Inhibitors of AMA1-RON; Towards Development of Antimalarial Drug Lead: Primary Screen | AlphaScreen AMA1-biotinylated RON2 peptide binding | 360,000 tested, 0.2% active | Potency, µM (titrated, usually from 58.2 µM), hits mostly inhibitors | AID 720542, 2013 | Plasmodium falciparum AMA1 (3D7) - RON2 peptide interaction; further: nearly all actives have a fitted effect of over 45% in size
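AMA1 (3D7) with his tag at 25 nM final met compounds first, then biotinylated RON2 peptide at 25 nM; detection used donor plus acceptor beads, 10 µg/mL apiece, read by AlphaScreen after 30 min at room temperature.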
Pf growth 48h = Primary qHTS for delayed death inhibitors of the malarial parasite plastid, 48 hour incubation; P. falciparum luciferase growth in erythrocytes, 48 h; Potency, µM (highest dose often 28.7 µM), actives largely listed as inhibitors; 310,000 tested, 5.9% active; AID 504832, 2011
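Luminescence readout; reporter = integrated firefly luciferase in P. falciparum. RBC culture at 2% hematocrit, 0.1% parasitemia final, 37 C/5% CO2; decreased signal taken as growth inhibition.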
Numbers stand for hits; 0 = inactive; ? = inconclusive; - = no result shown; [ ] = dose if it differs, or a comment. Rows were chosen to be rich in hits. Some 11% of all compounds tested hit in one or more screens of this group. The call rests on the fitted dose curve; in most records, active means well fitted curve in the direction sought with a large enough effect; inconclusive means small, poorly fitted or top-dose-only effect, or another doubt; inactive means no such curve, though single readings can be large; an effect the other way counts as inactive or inconclusive.

SMILES | Pf growth 96h | HCV inh | AMA1-RON2 inh | Pf growth 48h
CCOc1ccc2nc3c(cc2c1)CN(CCCO)C(=NCCOC)S3 | ? | 0 | 0 | 0
O=C(COC(=O)CNC(=O)c1ccc(Cl)cc1Cl)NNC(=O)c1ccccc1F | - | 0 | 0 | -
O=C1C=C(NNC(=O)c2ccccc2Br)CCC1 | 0 | 0 | 0 | 0
CCN(CC)C(=O)Cn1cnc2sc(C(=O)NCCCN3CCOCC3)c(C)c2c1=O | 0 | 0 | 0 | 0
COc1ccc2cc(C(=O)NCc3ccccc3CN3CCCC3)ccc2c1 | ? | 7.1µM | 0 | 9.3µM
CCC(C)/C=C(C)/C=C/C1=CC2=C(Cl)C(=O)C(C)(OC(C)=O)C(=O)C2=CO1 (stereo unspecified) | 9.3µM | 0 | ? | ?
CN(Cc1ccccc1)S(=O)(=O)c1csc(C(N)=O)c1 | 0 | 0 | 0 | 0
CNc1nc(N)c([N+](=O)[O-])c(NCc2ccccc2)n1 | ? | 0 | 0 | ?
O=C(Nc1ccccn1)c1cccs1 | 0 | 0 | 0 | 0
COC(=O)N/N=C/c1cc(Cl)cc(Cl)c1OCc1ccc(F)cc1 | 0 | 0 | 0 | 0
C=C[C@@H]1c2ccccc2N(S(=O)(=O)c2ccc(C)cc2)[C@H](c2ccccc2)C1(C#N)C#N | ? | 0 | 0 | 3.7µM
Cc1ccccc1OCc1nnc2c3cnn(C)c3ncn12 | 0 | ? | 0 | 0
Cc1cccc(OCCNC(=O)CCNS(=O)(=O)c2ccc3ccccc3c2)c1 | 0 | 0 | 0[11.6 µM] | ?
Cc1ccccc1NS(=O)(=O)c1ccc(C(=O)N2CCN(S(=O)(=O)c3ccccc3)CC2)cc1 | ? | ? | 0 | 0
O=C(NCc1ccccc1C(F)(F)F)C1CCC(=O)N(CCCc2ccccc2)C1 (stereo unspecified) | 0 | 0 | 0 | 0
CC(=O)c1cccc(NC(=O)COc2ccc3oc(=O)cc(C)c3c2)c1 | ? | 15.8µM | 0 | ?
O=C1NC(=Nc2ccccc2)/C(=C/c2ccco2)S1 | ? | 11µM | 0 | ?
Cc1ccccc1NC(=O)Cc1nc(-c2c[nH]c(C(=O)N3CCCC3)c2)cs1 | 10µM | ? | 0 | 9.3µM
COc1ccc(COc2cc(-c3cccc(OC)c3)nc3ccc(NC(=O)c4ccccc4)cc23)cc1 | 11.7µM | ? | 0 | 11.7µM
COc1cc(CNCCc2c[nH]c3ccccc23)ccc1OCc1ccc(F)cc1 | - | 12.6µM | 0 | ?
CCCN(CCC)CCCNC(=O)c1cn(CC)c2ccc(S(=O)(=O)N(C)C3CCCCC3)cc2c1=O | 10µM | ? | 0 | 9.3µM
Cc1ncc(CN=Cc2ccc(Cl)cc2)c(N)n1 | 0 | 0 | 0 | 0
CCN(CC)C(=O)c1sc(NC(=O)C(Sc2ccccc2)c2ccccc2)c(C(=O)OC(C)C)c1C (stereo unspecified) | 0.41µM | 10µM | 0 | -
Cc1ccc2nc(-c3ccccn3)c(Nc3ccccc3C)n2c1 | 0 | 5µM | 0 | ?
CN1CCN(C(=O)C(C(=O)c2ccc(F)cc2)n2ccccc2=O)CC1 (stereo unspecified) | 2.3µM | 0 | 0 | 0
SMILES | Pf growth 96h | HCV inh | AMA1-RON2 inh | Pf growth 48h
CN1CCCN(S(=O)(=O)c2ccc(Cl)c(Cl)c2)CC1 | 0 | 0 | 0 | 0
O=C(Nc1ccccc1O)c1ccc2c(c1)C(=O)N(N1C(=O)c3ccccc3C1=O)C2=O | 9.3µM | 0 | 0 | 0
CCOc1ccc(Oc2c(/C=N/NC(=O)COc3ccccc3OC)c(C)nn2-c2ccccc2)cc1 | 5.2µM | 13µM | 0 | ?
COc1ccccc1NS(=O)(=O)c1cccc(NC(=O)c2cncc(Br)c2)c1 | - | 13µM | 0 | -
CC(OC(=O)c1ccc(Cl)cc1)C(=O)NCc1ccc2c(c1)OCO2 (stereo unspecified) | ? | 0 | 0 | ?
CC(=O)Nc1ccc(S(=O)(=O)Nc2ccccc2N2CCOCC2)cc1 | ? | 0 | 0 | 0
CCOC(=O)c1c(C)oc2c(F)c(F)c(F)c(F)c2c1=O | 0 | 10µM | 0 | 0
O=C1C=C(c2ccc3[nH]ccc3c2)C[C@@H](c2ccc(Cl)cc2)C1 | 4.7µM | ? | 0 | 2.6µM
Clc1ccc(OCCCCCN2CCCC2)c(Br)c1 | ? | 10µM | 0 | 0
COc1ccccc1CC(=O)Nc1cc(S(=O)(=O)N2CCOCC2)ccc1N1CCOCC1 | ? | 0 | 0 | ?
COc1ccc(CCNc2ncnc3c2[nH]c2cc(OC)c(OC)cc23)cc1OC | 1.85µM | 0 | ? | ?
CCN(CC)S(=O)(=O)c1ccc(C(=O)Nc2nnc(CSC)o2)cc1 | ? | 0 | 0 | ?
CCOC(=O)C1=C(CSc2nc(-c3ccccc3)ccc2C#N)OC(N)=C(C#N)C1c1ccc(OC)cc1 (stereo unspecified) | ? | ? | 0 | ?
CN(c1cccc(NC(=O)c2ccc(C(C)(C)C)cc2)c1)S(C)(=O)=O | 0 | ? | 0 | 0
Cc1cc(=O)oc2cc(OCCCC[n+]3ccccc3)ccc12 | ? | 0 | 0 | 5.22µM
CCc1ccccc1-n1nnnc1SCC(=O)Nc1ccc(N2CCN(C)CC2)cc1 | ? | 0 | 0 | 15µM
CC(C)C(=O)N1CCN(c2ccc(NC(=O)c3ccc4c(c3)OCCO4)cc2Cl)CC1 | 4.7µM | 13µM | 0 | -
O=C(Oc1c(CN2CCOCC2)cc(Cl)c2cccnc12)c1cccs1 | 0.74µM | ? | 0 | 2.6µM
COc1cc(NC(=O)c2ccc(F)cc2)ccc1NC(=O)c1cc2ccccc2o1 | 0 | ? | 0 | 0
CCN(CC)CCNC(=O)c1ccc(NC(=O)c2c(C)nn(-c3ccc(F)cc3)c2Cl)cc1 | 0 | 0 | 0 | ?
COc1ccc(C(NC(=O)/C=C/c2ccco2)c2ccc(OC)cc2)cc1 | 2.3µM | 0 | 0 | 10µM
COc1ccc(CCNC(=O)c2cc(C3CC3)nc3c2cnn3C(C)C)cc1OC | 2.3µM | ? | 0 | ?
CC(=O)Nc1ccc(S(=O)(=O)N2CCCc3ccccc32)cc1 | 0 | 12.6µM | 0 | 0
COC(=O)c1ccc(S(=O)(=O)N2CCc3ccccc32)cc1 | 9.28µM | 0 | 0 | 0
O=C(Cn1cnc2c(NC(=O)OCc3ccccc3)ncnc21)NCCN1CCOCC1 | 0 | 0 | 0 | 0
CCOC(=O)c1c(NC(=O)C2c3ccccc3Oc3ccccc32)sc(C(C)=O)c1C | ? | 0.79µM | 0 | ?
Cc1ccc(C(C(=O)NC2CCCC2)N(C(=O)Cc2cccs2)c2cccc(C)c2C)o1 (stereo unspecified) | 12µM | 0 | 0 | ?
Cc1ccc(-n2ncc3c2CCCC3NC(=O)CCCN2CCCC2=O)cc1C (stereo unspecified) | 4.7µM | 0 | 0 | ?
O=C1CSC(c2cccc(F)c2)N1c1ccccc1 (stereo unspecified) | 0 | 0 | 0 | 0
Oc1cc2c(cc1CN1CCc3ccccc3C1)OCO2 | ? | 0 | 0 | 0
